Data as given in article PMC8384837, “Expanding the binding specificity for RNA recognition by a PUF domain”.

Each sequence was assayed against PUM1 PUF domain R5-RRN (Homo sapiens, UniProt Q14671 828-1176, C1007R;Q1011N) (assay: yeast three-hybrid, YBZ-1, SC-Leu-His + 0.5 mM 3-AT, 4 days). Settings: tags: N-Gal4 AD-HA kept; label: inside an RPR1-promoter hybrid RNA with tandem MS2 sites; ssRNA.
Procedure, shortened: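 Pumilio-1 PUF domain libraries, randomized at the three base-contacting residues of each repeat, were co-expressed with matching RNA elements from a centromeric plasmid in strain YBZ-1, which carries a LexA–MS2 coat fusion and a HIS3 reporter. Transformants grew for four days on SC-Leu (input) or on SC-Leu-His + 0.5 mM 3-AT (selection), and the repeat regions were PCR-amplified and Illumina-sequenced. The interaction score is the log change in variant frequency from input to selection. That logarithm is base 2, with a pseudocount of 1 where a variant was absent.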

PUM1 PUF domain R5-RRN, sequence (Q14671 828-1176 C1007R/Q1011N): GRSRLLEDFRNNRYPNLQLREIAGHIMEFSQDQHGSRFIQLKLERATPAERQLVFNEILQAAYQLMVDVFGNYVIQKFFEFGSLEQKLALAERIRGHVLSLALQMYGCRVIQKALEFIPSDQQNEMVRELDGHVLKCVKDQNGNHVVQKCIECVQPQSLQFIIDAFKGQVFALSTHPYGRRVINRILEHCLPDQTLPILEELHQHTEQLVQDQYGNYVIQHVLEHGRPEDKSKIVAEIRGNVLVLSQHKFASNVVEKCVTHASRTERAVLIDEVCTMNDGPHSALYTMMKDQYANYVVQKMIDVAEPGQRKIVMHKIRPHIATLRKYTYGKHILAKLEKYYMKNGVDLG

Row | Sequence | binding signal
1 | GGCUAGAACUAGUGGAUCCCCCGGCGCCCGGCGGCUCGAGCCCGGGUAAGUGUCAAUAGUCUGCAUGCCGCCGGGCGCCAUGCCUGCAGGUCGACUCUAGAAAACAUG | 4.4 log2 enrichment (interaction score)
2 | GGCUAGAACUAGUGGAUCCCCCGGCGCCCGGCGGCUCGAGCCCGGGUAAGUGUUAAUAGUCUGCAUGCCGCCGGGCGCCAUGCCUGCAGGUCGACUCUAGAAAACAUG | 3.66 log2 enrichment (interaction score)
3 | GGCUAGAACUAGUGGAUCCCCCGGCGCCCGGCGGCUCGAGCCCGGGUAAGUGUGAAUAGUCUGCAUGCCGCCGGGCGCCAUGCCUGCAGGUCGACUCUAGAAAACAUG | 1.8 log2 enrichment (interaction score)
4 | GGCUAGAACUAGUGGAUCCCCCGGCGCCCGGCGGCUCGAGCCCGGGUAAGUGUAAAUAGUCUGCAUGCCGCCGGGCGCCAUGCCUGCAGGUCGACUCUAGAAAACAUG | 2.02 log2 enrichment (interaction score)
